Screens as filed in PubChem.
Only some compounds are listed: those with a hit (about 19% of all), similar ones and a draw of the others.
uPA surface inh – cell surface uPA generation inhibition; cell surface uPA generation assay, qHTS; Potency, µM (titrated, usually from 38.3 µM), inactives show top-dose activity change, negative = inhibition, most hits filed as inhibitors; AID 540303; 330,000 tested, 0.31% active; active = well fitted inhibition curve with a large enough effect; inconclusive = small, poorly fitted or top-dose-only effect; inactive = no such curve, though single readings can be large or run the other way; tested in mouse RAW 264.7 cells; note: potency is the fitted concentration of half-maximal effect; nearly all actives have a fitted effect of over 55% in size
HT1080 IDH1KD tx – HT-1080 IDH1 knockdown cell toxicity (counter line); HT-1080 IDH1 knockdown viability, ATP luminescence, 48 h; Potency, µM (highest dose often 46.1 µM), for inactives: at the highest dose activity, negative = toxicity, most hits filed as cytotoxic; 360,000 tested, 2% active;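 note: potency is the fitted concentration of half-maximal effect; 0% = DMSO wells and -100% = cell-free medium wells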
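Viability of IDH1-knockdown HT-1080 fibrosarcoma cells was assessed by CellTiter-Glo after 48 h at 37 °C with titrated compound; concentration-effect curves were classified by fit quality and response size.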
IL-1B inflam inh – blocks inflammasome-driven IL-1 beta release; activity change, % at 57.5 µM; THP-1 LPS/ATP IL-1B secretion, AlphaLISA, 16 h; stronger effect = lower value; 360,000 tested, 4.7% active; in the data active = activity change below about -50%; inconclusive = mostly about -30% to -49%
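Secreted IL-1B measured by AlphaLISA bead assay after 16 h compound exposure of THP-1 cells; compounds (final up to 57.5 uM) added 1 h before LPS (250 ng/mL) and ATP (1.25 mM) stimulation; lower signal means less secretion.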
DT40 TDP1 CPT – growth inhibition of DT40 Tdp1-/-;hTDP1 cells with camptothecin (screen for TDP1 inhibitors). chicken DT40 Tdp1-/-;hTDP1 cells + 20 nM CPT, ATP luminescence, 48 h. Potency, µM (highest dose often 46.2 µM), without a hit: at the top dose activity change, negative = growth inhibition, actives largely listed as inhibitors. 420,000 tested, 12% active; note: potency is the fitted concentration of half-maximal effect; nearly all actives have a fitted effect of over 55% in size
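Chicken DT40 Tdp1-/- cells complemented with human TDP1, 400 cells/well, exposed to compounds plus 20 nM camptothecin for at least 48 h at 37 C; viability read as ATP content by CellTiter-Glo luminescence.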
TDP1 cell noCPT – qHTS for Inhibitors of human tyrosyl-DNA phosphodiesterase 1 (TDP1): qHTS in cells in absence of CPT | DT40 Tdp1-/- hTDP1 cells, no CPT, ATP luminescence, 48 h | Potency, µM (highest dose often 46.2 µM), without a hit: top-dose activity change, negative = growth inhibition, most hits filed as inhibitors | 420,000 tested, 15% active | AID 686978, 2013; note: potency is the fitted concentration of half-maximal effect; nearly all actives have a fitted effect of over 55% in size
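Luminescent ATP content (CellTiter-Glo) served as the growth readout. Knockout chicken DT40 cells expressing human TDP1 were exposed to compounds without camptothecin for a minimum 48 hr at 37 °C.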
HT1080NT lethal – kills 2HG-producing HT-1080-NT fibrosarcoma cells; AID 686970; Potency, µM (series often up to 46.1 µM), inactives show at the top dose activity, negative = less viability, usual class: cytotoxic; 360,000 tested, 1.6% active; HT-1080-NT fibrosarcoma viability, CellTiter-Glo ATP luminescence, 48 h;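 note: NT is the 2HG producing partner of a matched IDH1 knockdown line; potency is the fitted concentration of half-maximal effect; 0% = DMSO-treated cells and -100% = media-only wells without cells; nearly all actives have a fitted effect of over 55% in size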
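HT-1080-NT; 750 cells/well; 5% FBS RPMI; 48 h compound, 37 degrees C; CellTiter-Glo luminescence; curve fitting and curve-class assignment.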
Starred values were filed as active, the others as inactive; i = inactive; ? = inconclusive; nt = no result given; ! = not confirmed by another sample; [ ] = another dose, or the depositor's remark. Unless noted, calls come from the whole dose curve; as a rule, active = well fitted curve in the direction sought with a large enough effect; inconclusive = small, poorly fitted or top-dose-only effect, or another doubt; inactive = no such curve, though single readings can be large; an effect the other way counts as inactive or inconclusive. Unless noted, % is set by controls: 0 for no effect and ±100 for the full control effect.

SMILES	uPA surface inh	HT1080 IDH1KD tx	IL-1B inflam inh	DT40 TDP1 CPT	TDP1 cell noCPT	HT1080NT lethal
Cc1nnc(N/N=C/c2cc([N+](=O)[O-])c(N3CCC(C)CC3)cc2N2CCC(C)CC2)n1N	-12%	-18%	-68*	-22%	?	-5%
NC(=S)NNc1ccnc2cc(Cl)ccc12	2%	22%	-3	6%	?	5%
COCCn1c(C)cc(C2=NNC(=NC(C)(C)C)SC2)c1C	-3%	-6%	-9	-97%	18µM*	-17%
CCNC(=O)N(C)C[C@H]1N[C@@](CC)(C(=O)OC)[C@H]2C(=O)N(C)C(=O)[C@@H]12	29%	6%	10	-21%	2%	4%
CCOC(=O)c1ccc(NC(=O)CN(c2ccc(C)cc2)S(=O)(=O)c2c(C)nn(C)c2C)cc1	-6%	?	13	23µM*	?	?
O=C(Cc1ccc(Cl)cc1)Nc1ccc(N2CCN(C(=O)c3ccco3)CC2)c(Cl)c1	-10%	?	-68*	15µM*	23µM*	?
Cc1cccc(-c2nc3c4ccccc4nc(NCc4ccc(Cl)cc4)n3n2)c1	nt	nt	nt	20%	1%	nt
CCn1cc([N+](=O)[O-])c(C(=O)Nc2nc3ccc(OC)cc3s2)n1	-2%	-1%	-59*	-14%	-4%	?
CCCCC(=O)N(C)c1c(C)nc2ccc(C(=O)Nc3cccc(NS(C)(=O)=O)c3)cn12	nt	8%	16	-1%	-10%	10%
O=C(CCCN1C(=O)c2cccc3cccc(c23)C1=O)NCc1cccnc1	0%	-8%	?	-3%	4%	-19%
CN(C)n1cccc1/C=C(\C#N)S(=O)(=O)c1cccc(Cl)c1	1%	0%	-1	-5%	-20%	-1%
Cc1ccc(NC(=O)CN(C)C(=O)c2ccc(Cl)c([N+](=O)[O-])c2)cc1	2%	15%	-85*	?	?	17%
COc1ccccc1NC(=S)N1CCN(c2cccc(C)c2C)CC1	-27%	-18%	?	5.2µM*	2.3µM*	-28%
OC(CNCc1ccccc1)(c1ccccc1)c1ccccc1	13%	-12%	-10	-24%	?	-2%
COc1ccc(C(=O)C2CCCN(Cc3cccn3-c3ccc(Cl)cn3)C2)c(OC)c1 (stereo not drawn)	-10%	18µM*	nt	13µM*	21µM*	16µM*
C=CCNC(=O)/C(C#N)=C/c1cc(Br)ccc1OC	-7%	?	-26	?	?	21µM*
COc1ccc(Cl)cc1NC(=O)CN(C)C(=O)Cc1ccc(-c2ccccc2)cc1	-15%	-21%	?	-17%	-8%	3%[9.24 µM]
Cc1ccccc1C(=O)NNC(=S)NC(=O)c1ccc(Cl)cc1Cl	1%	0%	26	?	?	?
COc1ccc2nc(-c3ccccc3)cc(OC)c2c1	-6%	-18%	-80*	-11%	?	-24%
CC(=O)N1CC2(CC(c3ccccc3F)=NO2)CN1c1ccc(Cl)cc1 (stereo not drawn)	nt	3%	-15	?	?	8%
O=C(CN1CCN(c2ccc(F)cc2)CC1)Nc1nccs1	2%	-1%	20	-1%	-22%	9%
COc1ccccc1OCC(=O)Nc1cc(S(=O)(=O)N2CCOCC2)ccc1N1CCCCC1	-13%	3%	-55*	18µM*	15µM*	20%
CC(NC(=O)c1ccc(NC(=O)CC2SC(N3CCCC3)=NC2=O)cc1)c1ccc(F)cc1 (stereo not drawn)	10%	-2%	12	-11%	13%	11%[9.24 µM]
Cc1ccc(Cn2c(=O)n(Cc3ccccc3)c(=O)c3oc4ccccc4c32)cc1	nt	nt	nt	15%	5%	nt
COCCNC(=O)/C(C#N)=C/c1c(N2CCN(c3cccc(Cl)c3)CC2)nc2c(C)cccn2c1=O	13%	-11%	?	16µM*	23µM*	?
SMILES	uPA surface inh	HT1080 IDH1KD tx	IL-1B inflam inh	DT40 TDP1 CPT	TDP1 cell noCPT	HT1080NT lethal
COCCN(C(=O)COC(=O)CCC(=O)c1ccc(Cl)cc1)c1c(N)n(Cc2ccccc2)c(=O)[nH]c1=O	-19%	4%	-4	-9%	-21%	1%
COc1cc(NS(=O)(=O)c2ccc(NC(=O)C(C)Oc3ccc(Cl)cc3Cl)cc2)nc(OC)n1 (stereo not drawn)	nt	nt	nt	-13%	-3%	nt
O=[N+]([O-])c1ccc(Cn2cc(-c3cccc(C(F)(F)F)c3)nn2)cc1	8%	1%	-12	?	16µM*!	0%
CC(NC(=O)c1ccc2c(c1)N(Cc1ccc(Cl)cc1)C(=O)c1ccccc1S2=O)c1ccccc1 (stereo not drawn)	nt	nt	nt	?	-21%	nt
Cc1ccc(C(c2nnnn2CCc2ccccc2)N2CCC(C)CC2)cc1 (stereo not drawn)	3%	?	-64*	?	16µM*	-29%
Cc1nnsc1C(=O)NC1CCCc2c1cnn2-c1ccc(C(C)(C)C)cc1 (stereo not drawn)	?	-20%	-29	10µM*	7.3µM*	-28%
COc1ccc(Cl)cc1NC(=O)CSc1nnc(C2CC2)n1N	8%	-8%	13	-1%	-3%	1%
Cc1nn(Cc2c(F)c(F)c(F)c(F)c2F)c(C)c1NC(=O)c1c([N+](=O)[O-])cnn1C	nt	6%	7	13µM*	12µM*	2%
O=C(c1sc2ccccc2c1Cl)N1CCN(c2ccccn2)CC1	1%	23%	-7	-1%	1%	11%
COc1cc(-c2nc(S(=O)(=O)c3ccc(C)cc3)c(N3CCOCC3)o2)cc(OC)c1OC	-5%	-14%	5	12µM*	9.2µM*	3%
Cc1cccc(N2CCN(C(=O)c3cc(S(=O)(=O)N4CCCC4)cn3C)CC2)c1C	?	15µM*	28	23µM*	?	?
COc1ccc(-c2nc(CCNC(=O)c3cccs3)cs2)cc1	-10%	1%	0	16µM*	21µM*	7%
CC(C)(C)c1nnc(NC(=O)C2CCN(c3ncccn3)CC2)s1	nt	6%	28	-7%	-30%	6%
Cc1ccccc1-n1ncc(C(C)NS(=O)(=O)c2sccc2C)c1C (stereo not drawn)	-1%	-13%	6	?	?	0%
O=c1c2ccccc2nc(/C=C/c2ccccc2)n1CCCO	-9%	-3%	-17	?	?	-10%
COc1ccc(OCC(=O)N2CCc3c([nH]c4ccccc34)C2c2ccccn2)cc1 (stereo not drawn)	6%	-2%	-17	?	?	-3%
Cc1ccc(/C=C2/SC(=S)N(CC(=O)Nc3ncc(Cc4ccc(C)cc4)s3)C2=O)cc1	4%	19%	-2	23µM*	12µM*	16%
